A short description of assay [1]: qHTS assay to identify small molecule HDAC inhibitors - cell viability counter screen (AID 1259365). Further: series mostly up to about 92 µM; nearly all actives have a fitted effect of over 50% in size. The method, boiled down: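 Counter screen in wild-type HCT-116 cells: compounds dissolved in DMSO are pin-transferred onto overnight-plated cells and left 2hr at 37C. ATP-based CellTiter-Glo luminescence then measures viable cells.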
Assay [2] can be described thus: qHTS assay to identify small molecule agonists of the sonic hedgehog signaling (Shh) pathway (AID 1259368; calls by dose curve;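 further: NIH/3T3-derived 3T3Gli1-Luc cells carrying a stable Gli1-driven firefly luciferase reporter; series mostly up to about 92 µM; nearly all actives have a fitted effect of over 15% in size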). The procedure, abridged: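 Quantitative high-throughput format using a Gli1-driven firefly luciferase reporter line derived from NIH/3T3 cells. After a 24 hr compound treatment at 37 C and 5% CO2, luminescence reported Gli1 response element activity.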
Assay [3] deals with Estrogen receptor beta (Homo sapiens) (UniProt Q92731). The experiment in a line: qHTS assay to identify small molecule antagonists of the estrogen receptor beta (ER-beta) signaling pathway (AID 1259378; active means well fitted inhibition curve with a large enough effect in the signal ratio in the repeat runs, not every such curve was filed as active; the % refers to the signal ratio; further: potency means the concentration at half of the fitted maximal effect). The procedure, abridged: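 Antagonist mode: compounds added to beta-lactamase reporter HEK293T ER-beta-UAS cells stimulated with E2 (1nM final), 16 hr at 37C. LiveBLAzer B/G FRET substrate, 2 hours room temperature, fluorescence read-out.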

Assay [4] in a line: qHTS assay to identify small molecule agonists of the androgen receptor (AR) signaling pathway in the presence of an antagonist - cell viability counter screen (AID 1259379). Further: potency means the concentration at half of the fitted maximal effect; nearly all actives have a fitted effect of over 25% in size. The method, boiled down: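 Nilutamide-containing (3.0uM final) MDA-kb2 cultures, 3,000 cells/well, were treated with compounds across 15 concentrations. After 16 hr at 37C with no CO2, cell viability was determined by CellTiter-Fluor fluorescence in the luciferase assay wells.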
A general note: In qHTS, concentration-response curves come from the screen itself.

A short description of assay [5]: qHTS assay to identify small molecule agonists of the estrogen receptor beta (ER-beta) signaling pathway - cell viability counter screen (AID 1259380). Further: nearly all actives have a fitted effect of over 30% in size. Further: potency means the concentration at half of the fitted maximal effect. The procedure, abridged:
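Steps: plate ER-beta-UAS-bla HEK293T cells, rest 6 hr; add compounds in DMSO; incubate 16 hr at 37C, 5% CO2; add FRET substrate 2 hr; add CellTiter-Glo, wait 30 min at room temperature; read luminescence.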

The target of assay [6] is Androgen receptor (Homo sapiens) (UniProt P10275). Nature of the assay: qHTS assay to identify small molecule agonists of the androgen receptor (AR) signaling pathway in the presence of an antagonist (AID 1259381; calls by dose curve; further: nearly all actives have a fitted effect of over 15% in size). The method, boiled down:
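Reporter-gene luminescence from MDA-kb2 cells exposed 16hr at 37C (0% CO2) to 15-point compound titrations with 3.0uM final nilutamide as AR antagonist.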

Assay [7] can be described thus: qHTS assay to identify small molecule antagonists of the estrogen receptor beta (ER-beta) signaling pathway - cell viability counter screen (AID 1259382). Further: nearly all actives have a fitted effect of over 55% in size. Further: potency means the concentration at half of the fitted maximal effect. The procedure, abridged:
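Viability is scored by CellTiter-Glo luminescence (30 min, room temperature) in ER-beta-UAS-bla HEK293T wells already read for reporter fluorescence. Compound exposure lasts 16 hr at 37C alongside 1nM 17-beta-estradiol in charcoal-stripped serum medium.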

A short description of assay [8]: qHTS assay to identify small molecule agonists of the sonic hedgehog signaling (Shh) pathway - cell viability counter screen (AID 1259366). Further: nearly all actives have a fitted effect of over 50% in size. Further: potency means the concentration at half of the fitted maximal effect. The method, boiled down:
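Cells are plated at 2,000 per well and left 4hr at 37C, 5% CO2 before compound addition. After 23hr of treatment, CellTiter-Fluor reagent is added for 1hr at 37C and fluorescence is measured.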

Assay [9] can be described thus: qHTS assay to identify small molecule antagonists of the sonic hedgehog signaling (Shh) pathway - cell viability counter screen (AID 1259367). Further: nearly all actives have a fitted effect of over 55% in size. Further: potency means the concentration at half of the fitted maximal effect. The procedure, abridged: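 Viability was read by CellTiter-Fluor fluorescence in the same wells, reagent added 23 hr into compound treatment and incubated 1 hr at 37C. The 3T3 Gli1-Luc reporter cells (2,000/well) received conditioned medium after compound and ran 24 hr.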

A short description of assay [10]: qHTS assay to identify small molecule agonists of the estrogen receptor alpha (ER-alpha) signaling pathway in the presence of an antagonist - cell viability counter screen (AID 1259386).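 Further: cells exposed to compounds for 22 h at 37 °C before the viability read; nearly all actives have a fitted effect of over 30% in size.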 Further: potency means the concentration at half of the fitted maximal effect. The method, boiled down:
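In this counter screen, compound effects on VM7Luc4E2 viability were tested in the presence of the antagonist ICI-182,780 at 10.0nM final. Compounds were dosed at 15 concentrations, exposure lasted 22hr, and the CellTiter-Fluor signal was read.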

Assay [11] addresses Estrogen receptor (Homo sapiens) (UniProt P03372). Nature of the assay: qHTS assay to identify small molecule antagonists of the estrogen receptor alpha (ER-alpha) signaling pathway using the BG1 cell line in the presence of 0.1 nM 17-beta-estradiol (AID 1259244). Further: nearly all actives have a fitted effect of over 50% in size. Further: potency means the concentration at half of the fitted maximal effect. The method, boiled down:
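Reporter is a stably transfected luciferase under four estrogen responsive elements in VM7Luc4E2 cells expressing native full-length ER-alpha; inhibition of 0.1 nM (final) 17beta-estradiol-driven signal over 22 h is read by luminescence.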

A short description of assay [12]: qHTS assay to identify small molecule antagonists of the sonic hedgehog signaling (Shh) pathway (AID 1259369; calls by dose curve; further: nearly all actives have a fitted effect of over 45% in size; further: potency means the concentration at half of the fitted maximal effect). The procedure, abridged:
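Stable Gli1-Luc reporter NIH/3T3 clone; quantitative HTS in stimulated mode with conditioned medium. Luminescence measured after 24hr compound treatment at 37 C.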

For assay [13], the target named is Estrogen receptor beta (Homo sapiens) (UniProt Q92731). Nature of the assay: qHTS assay to identify small molecule agonists of the estrogen receptor beta (ER-beta) signaling pathway (AID 1259377; active means well fitted activation curve with a large enough effect in the signal ratio in the repeat runs, not every such curve was filed as active; the % refers to the signal ratio). The procedure, abridged:
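Agonist mode cell assay in GripTite HEK293T cells expressing an ER-beta fusion that drives beta-lactamase from an Upstream Activator Sequence; 16 hr compound exposure at 37C, then 2 h LiveBLAzer B/G FRET substrate at room temperature, fluorescence read-out.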

In assay [14] the target is Estrogen receptor (Homo sapiens) (UniProt P03372). The experiment in a line: qHTS assay to identify small molecule agonists of the estrogen receptor alpha (ER-alpha) signaling pathway in the presence of an antagonist (AID 1259383; calls by dose curve; further: nearly all actives have a fitted effect of over 15% in size; further: potency means the concentration at half of the fitted maximal effect; on activation: top concentration of the series differs between compounds). The procedure, abridged: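 Readout was ERE-driven luciferase luminescence in VM7Luc4E2 cells, which express full-length ER-alpha endogenously. Compounds were tested at 15 concentrations for 22hr alongside 10.0nM ICI-182,780 (final concentration).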

Assay [15] in a line: qHTS assay to identify small molecule agonists or antagonists of the thyroid stimulating hormone receptor (TSHR) signaling pathway - wild type cell line counter screen (AID 1259384; calls by dose curve). The method, boiled down: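 Counter screen in untransfected Hek293: compounds (15-point titration, triplicate) plus phosphodiesterase inhibitor Ro20-1724 added after 18 h plating; 30 min RT. Intracellular cAMP via competitive d2/cryptate immunoassay, 1 h incubation.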

Assay [16] addresses Thyrotropin receptor (Homo sapiens) (UniProt P16473). The experiment in a line: qHTS assay to identify small molecule antagonists of the thyroid stimulating hormone receptor (TSHR) signaling pathway (AID 1259385; calls by dose curve; further: nearly all actives have a fitted effect of over 20% in size; further: potency means the concentration at half of the fitted maximal effect). The method, boiled down:
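Antagonist mode: compound-treated TSHR-expressing HEK293 cells were stimulated with 1.5 ng/mL TSH (final) in presence of Ro20-1724 for 30 min at RT. HTRF cAMP detection after 1 h; each compound tested at 15 concentrations, triplicate.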

Assay [17] is described as follows: qHTS assay to identify small molecule HDAC inhibitors (AID 1259364).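 Further: wild-type HCT-116 cells with endogenous class I/II HDAC activity; top concentration of the series differs between compounds; nearly all actives have a fitted effect of over 45% in size.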 The method, boiled down: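 Quantitative high-throughput format: overnight-seeded HCT-116 cells got compounds for 2 hr at 37C; HDAC-Glo I/II reagent added, 30 min RT, luminescence measured.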
The nature of assay [18]: qHTS assay to identify small molecule phospholipidosis (PLD) inducers (AID 1259344; active means well fitted curve in the direction sought with a large enough effect; an effect the other way counts as inactive or inconclusive). The procedure, abridged:
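Phospholipid accumulation was scored by imaging: fixed, Hoechst-counterstained HepG2 cells stained with LipidTOX Red after 24 h compound exposure at 37 C. Read-outs were pit count and pit intensity per well or per cell, with amiodarone and DMSO controls.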

Results filed as inconclusive are left out. Activity calls are given as the source filed them. Unless noted, the call rests on the fitted dose curve; in most records, active means well fitted curve in the direction sought with a large enough effect in the repeat runs; inconclusive means weak or mixed curves; inactive means no such curve, though single readings can be large; an effect the other way counts as inactive or inconclusive.

Estrogen receptor (Homo sapiens), sequence (P03372 whole entry, looked up): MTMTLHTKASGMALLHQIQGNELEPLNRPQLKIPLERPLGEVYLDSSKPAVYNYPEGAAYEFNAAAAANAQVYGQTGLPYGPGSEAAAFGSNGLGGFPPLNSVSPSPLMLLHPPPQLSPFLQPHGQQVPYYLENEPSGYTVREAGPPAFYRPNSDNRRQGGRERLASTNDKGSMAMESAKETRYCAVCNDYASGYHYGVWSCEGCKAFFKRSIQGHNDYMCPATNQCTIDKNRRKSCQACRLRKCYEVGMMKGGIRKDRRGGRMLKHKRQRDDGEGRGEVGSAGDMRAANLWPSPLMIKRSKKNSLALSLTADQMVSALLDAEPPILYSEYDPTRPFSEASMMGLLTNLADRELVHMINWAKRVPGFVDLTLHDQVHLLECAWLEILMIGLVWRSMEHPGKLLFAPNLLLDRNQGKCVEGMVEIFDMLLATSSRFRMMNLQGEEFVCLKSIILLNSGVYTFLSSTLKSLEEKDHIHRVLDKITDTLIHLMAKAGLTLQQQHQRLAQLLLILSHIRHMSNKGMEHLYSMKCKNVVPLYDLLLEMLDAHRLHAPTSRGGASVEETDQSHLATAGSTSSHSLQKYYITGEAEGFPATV
Thyrotropin receptor (Homo sapiens), sequence (P16473 whole entry, looked up): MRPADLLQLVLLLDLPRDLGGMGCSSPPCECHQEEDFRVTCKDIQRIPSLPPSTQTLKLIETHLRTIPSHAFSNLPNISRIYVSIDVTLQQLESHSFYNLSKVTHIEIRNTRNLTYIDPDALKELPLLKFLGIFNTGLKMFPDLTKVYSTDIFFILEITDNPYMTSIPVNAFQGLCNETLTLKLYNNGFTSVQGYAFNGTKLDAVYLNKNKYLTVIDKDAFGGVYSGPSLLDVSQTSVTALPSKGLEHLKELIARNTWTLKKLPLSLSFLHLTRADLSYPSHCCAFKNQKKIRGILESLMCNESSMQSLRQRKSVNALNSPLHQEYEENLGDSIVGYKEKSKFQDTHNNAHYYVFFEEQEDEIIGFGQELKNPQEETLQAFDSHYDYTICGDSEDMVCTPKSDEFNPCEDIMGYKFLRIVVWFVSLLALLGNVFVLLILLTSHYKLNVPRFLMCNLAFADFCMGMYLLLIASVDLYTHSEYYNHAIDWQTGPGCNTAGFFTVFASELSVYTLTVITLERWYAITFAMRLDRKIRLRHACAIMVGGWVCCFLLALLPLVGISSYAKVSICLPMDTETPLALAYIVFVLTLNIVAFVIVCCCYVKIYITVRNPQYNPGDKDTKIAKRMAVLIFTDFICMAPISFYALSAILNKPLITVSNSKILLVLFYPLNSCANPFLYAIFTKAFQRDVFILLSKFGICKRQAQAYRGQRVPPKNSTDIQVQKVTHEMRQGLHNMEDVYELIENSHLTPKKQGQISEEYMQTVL
Estrogen receptor beta (Homo sapiens), sequence (Q92731 whole entry, looked up, the tested form may be a part): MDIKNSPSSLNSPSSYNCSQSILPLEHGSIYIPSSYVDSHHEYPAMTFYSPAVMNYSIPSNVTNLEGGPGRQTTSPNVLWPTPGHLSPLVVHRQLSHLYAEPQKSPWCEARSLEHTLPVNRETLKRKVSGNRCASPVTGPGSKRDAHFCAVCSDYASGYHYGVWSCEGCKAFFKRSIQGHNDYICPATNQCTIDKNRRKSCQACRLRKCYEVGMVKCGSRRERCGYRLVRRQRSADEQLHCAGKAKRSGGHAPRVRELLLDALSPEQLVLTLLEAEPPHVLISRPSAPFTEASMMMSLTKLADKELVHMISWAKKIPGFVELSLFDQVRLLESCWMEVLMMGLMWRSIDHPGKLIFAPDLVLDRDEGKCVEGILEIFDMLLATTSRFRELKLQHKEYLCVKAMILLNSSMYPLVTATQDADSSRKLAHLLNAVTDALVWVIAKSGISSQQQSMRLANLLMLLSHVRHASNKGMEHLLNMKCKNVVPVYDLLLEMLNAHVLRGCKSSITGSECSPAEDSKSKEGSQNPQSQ
Androgen receptor (Homo sapiens), sequence (P10275 whole entry, looked up): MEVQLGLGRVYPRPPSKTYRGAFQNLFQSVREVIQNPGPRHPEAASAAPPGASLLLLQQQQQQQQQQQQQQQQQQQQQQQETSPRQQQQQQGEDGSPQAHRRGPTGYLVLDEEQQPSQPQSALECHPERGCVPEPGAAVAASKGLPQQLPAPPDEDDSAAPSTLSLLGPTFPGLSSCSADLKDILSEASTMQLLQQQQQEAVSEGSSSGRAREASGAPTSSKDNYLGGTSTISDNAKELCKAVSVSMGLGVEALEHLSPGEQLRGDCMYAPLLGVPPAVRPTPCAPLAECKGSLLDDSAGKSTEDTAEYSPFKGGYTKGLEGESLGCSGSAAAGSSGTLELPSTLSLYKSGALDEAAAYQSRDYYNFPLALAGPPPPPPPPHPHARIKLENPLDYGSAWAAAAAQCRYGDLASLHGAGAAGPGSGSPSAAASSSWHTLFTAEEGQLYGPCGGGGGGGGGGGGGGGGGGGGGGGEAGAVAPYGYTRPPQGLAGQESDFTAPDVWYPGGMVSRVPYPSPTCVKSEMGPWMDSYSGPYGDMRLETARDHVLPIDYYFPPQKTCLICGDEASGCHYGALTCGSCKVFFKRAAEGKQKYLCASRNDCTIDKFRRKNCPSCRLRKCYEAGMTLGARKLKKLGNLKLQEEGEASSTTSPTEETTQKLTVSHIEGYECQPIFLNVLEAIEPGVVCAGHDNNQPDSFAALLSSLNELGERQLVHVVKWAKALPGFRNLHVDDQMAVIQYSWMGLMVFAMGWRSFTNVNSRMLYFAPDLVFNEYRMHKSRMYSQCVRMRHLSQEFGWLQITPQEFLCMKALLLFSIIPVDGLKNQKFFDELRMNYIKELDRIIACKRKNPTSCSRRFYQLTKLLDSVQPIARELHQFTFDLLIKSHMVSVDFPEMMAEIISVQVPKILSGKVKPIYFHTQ

`CCCCCCCC/C=C/CCCCCCCC1=NCCN1CCO`: the Potency entry in [1], in assay [2] and in [6] was “inactive” throughout. In addition, the Potency is 54.5 µM (active) in assay [3], 61.1 µM (active) in assay [4], 27.3 µM (active) in assay [5] and 54.5 µM (active) in assay [7].

Turning to `O=[N+]([O-])c1cc([N+](=O)[O-])c2ccc(S(=O)(=O)O)cc2c1O`, the Potency entry in assay [1], in [5] and in assay [7] was “inactive” throughout. For the same compound, the Potency in [8] is 13.6 µM (active); in [9], 8.58 µM (active); in assay [4] it was 21.6 µM (active); in [10], 19.2 µM (active).

Consider `O=c1[nH]sc2ccccc12`, for which the Potency in [11] was 54.5 µM (active); in assay [8], 13.7 µM (active); in [9], 17.2 µM (active); in assay [12] it was 0.969 µM (active); in assay [5], 19.3 µM (active); in assay [7], 27.3 µM (active). For the same compound, the Potency in assay [16] was 68.6 µM (active). Also, the Potency entry in assay [1], in assay [2], in assay [13] and in [14] was “inactive” in each case. Besides, the outcome in [15] was inactive.

Take `Fc1ccc(C(c2ccc(F)cc2)N2CCN(C/C=C/c3ccccc3)CC2)cc1`: the Potency result in assay [11], in assay [17], in assay [1], in assay [8], in [9] and in assay [2] was “inactive” each time. In addition, the Potency entry in assay [12], in assay [13], in [14], in assay [16] and in [10] was “inactive” each time. Besides, in [3], the Potency was 16.8 µM (active). The outcome in assay [15] was inactive.

`O=C1Cc2cc(CCN3CCN(c4nsc5ccccc45)CC3)c(Cl)cc2N1`: the Potency result in assay [11], in assay [18], in [17], in [1], in assay [2] and in assay [13] was “inactive” in each case. Further, the Potency entry in assay [14] and in [16] was “inactive” in each case. In addition, the Potency in [8] was 23.7 µM (active); in [12], 29.8 µM (active). In addition, the outcome in [15] was inactive.

For the compound `CCCCCCCCCCCCc1ccc(O)cc1`, the Potency was 61.1 µM (active) in [11], 10.9 µM (active) in [14] and 68.6 µM (active) in assay [10]. The Potency result in assay [17], in assay [1], in [2], in [12] and in assay [16] was “inactive” in each case. Moreover, the compound was called inactive in assay [15].

Regarding `Cc1cc2c(cc1C(F)(F)F)N(C(=O)Nc1ccc(Oc3cccnc3C)nc1)CC2`, the Potency in [11] was 31.1 µM (active); in assay [3], 19.6 µM (active); in [4], 55.3 µM (active). In addition, the Potency result in assay [17], in assay [1], in assay [8], in assay [9], in assay [2] and in assay [7] was “inactive” each time. Moreover, the Potency result in [14] and in assay [10] was “inactive” each time.

`Cc1cc(=O)oc2cc(N(C)C)ccc12`: the Potency entry in [17], in assay [1], in assay [2], in [12] and in assay [16] was “inactive” in each case. In assay [15], the result was inactive.

In the case of `On1ccccc1=S`, the Potency result in assay [1], in assay [2] and in assay [16] was “inactive” each time. Besides, the Potency is 3.03 µM (active) in assay [9], 0.762 µM (active) in assay [12] and 0.428 µM (active) in assay [3]. In addition, the call in assay [15] was inactive.

Take `Nc1ccc2cc(S(=O)(=O)O)cc(O)c2c1N=Nc1ccccc1C(F)(F)F`: the Potency entry in assay [17], in assay [1], in [2], in assay [12], in assay [13] and in assay [3] was “inactive” each time. Also, the Potency entry in [5] and in assay [7] was “inactive” each time. Further, the values for the Potency in [4] and in assay [10] were 30.6 µM (active) and 48.6 µM (active), respectively.

Regarding `CCCCc1oc2ccc(NS(C)(=O)=O)cc2c1C(=O)c1ccc(OCCCN(CCCC)CCCC)cc1`, the Potency result in assay [18], in assay [17] and in [1] was “inactive” throughout. Further, the Potency is 21.1 µM (active) in assay [8]; 26.6 µM (active) in assay [9]; 2.98 µM (active) in assay [12]; 21.1 µM (active) in assay [4]; 11.9 µM (active) in assay [5]; 10.6 µM (active) in assay [7]. Besides, the figures for the Potency in assay [16] and in assay [10] were 29.8 µM (active) and 33.5 µM (active), respectively. Besides, the result in assay [15] was inactive.

Regarding `CC[C@@]1(O)C(=O)OCc2c1cc1n(c2=O)Cc2cc3c(CN(C)C)c(O)ccc3nc2-1`, the Potency is 1.88 µM (active) in [11] and 1.33 µM (active) in assay [12]. Moreover, the Potency result in assay [18], in [17], in assay [1], in assay [2], in [5] and in assay [7] was “inactive” throughout. For the same compound, the Potency result in [14] and in assay [16] was “inactive” in each case. Moreover, the compound was called inactive in assay [15].

For `CC[C@H]1O[C@]2(CC[C@@H]1C)C[C@@H]1C[C@@H](C/C=C(\C)C[C@@H](C)/C=C/C=C3\CO[C@@H]4[C@H](O)C(C)=C[C@@H](C(=O)O1)[C@]34O)O2`, the Potency result in assay [17], in assay [1], in assay [9], in assay [2], in [14] and in assay [16] was “inactive” each time. The Potency is 60.6 µM (active) in assay [4], 24.1 µM (active) in assay [5] and 68 µM (active) in assay [10]. Also, in assay [15], the call was inactive.

Consider `CCN(CC)CCCC(C)Nc1c2ccc(Cl)cc2nc2ccc(OC)cc12` (stereo unspecified), for which the Potency entry in assay [9] and in assay [2] was “inactive” throughout. In addition, the Potency in assay [12] was 29.8 µM (active); in assay [4], 11.9 µM (active); in assay [5] it was 6.68 µM (active).

The values are drawn from PubChem BioAssay (Tox21).
